# Pf growth 96h – inhibits malaria parasite growth, 96 h. P. falciparum luciferase reporter growth, 96 h. Potency, µM (top dose mostly 28.7 µM), without a hit: at the top dose activity change, negative = inhibition, hits mostly inhibitors. 6.9% of 320,000 active. AID 504834; also: potency is read from the fitted curve at half-maximal effect; % is scaled to controls: 0 for no effect and ±100 for the full control effect
#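 Two parasite generations (96 h, 37 C, 5% CO2) of compound exposure in infected erythrocytes (0.05% parasitemia, 2% hematocrit). Luciferase-reporter P. falciparum; decreased luminescence indicates inhibited growth, aimed at apicoplast-acting delayed death.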
# NS1 function inh – influenza NS1 inhibition | Potency, µM (top dose mostly 46.1 µM), without a hit: at the highest dose activity, positive = more growth | 0.4% of 270,000 active | AID 2326; calls by dose curve; also: potency is read from the fitted curve at half-maximal effect; actives are rising curves; nearly all actives have a fitted effect of over 50% in size
#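 In this qHTS, NS1 from influenza A is expressed in budding yeast, where it slows growth. Cells are switched from glucose to 2% galactose medium (pH 6.0, -URA), treated with compound, and growth recovery is read at OD600.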
# Pf growth 48h – inhibits P. falciparum growth in the first generation, 48 h; P. falciparum luciferase growth in erythrocytes, 48 h; 5.9% of 310,000 active; Potency, µM (top dose mostly 28.7 µM), without a hit: at the top dose activity change, negative = inhibition, hits mostly inhibitors; AID 504832; also: potency is read from the fitted curve at half-maximal effect; % is scaled to controls: 0 for no effect and ±100 for the full control effect
#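 Here the parasites carry a stable luciferase gene and grow inside erythrocytes in Albumax-based RPMI medium with compound for one erythrocytic cycle. Activity is scored as loss of luminescent signal.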
# Cycloheximide cs – counter-screen hit for Shiga toxin inhibitors, cycloheximide; 12% of 300,000 active; max response, %; cell reporter, cycloheximide protein synthesis inhibition counterscreen; in the data active = max response mostly above about 13%, no sharp cut-off; inactive = mostly below about 14%; also: read at 38.3 µM for the half of the compounds with a filed dose; 0% is about no effect
# SARS PLP yeast – inhibitors of SARS-CoV papain-like protease in yeast. 0.19% of 330,000 active. AID 485353. S. cerevisiae expressing SARS-CoV PLpro, growth rescue. Potency, µM (titrated, usually from 32.9 µM), for inactives: top-dose activity, positive = growth rescue, hits mostly activators; calls by dose curve; also: potency is read from the fitted curve at half-maximal effect; 0% is about no effect; nearly all actives have a fitted effect of over 55% in size
# Shiga inhibitor – blocks Shiga toxin action in Vero cells | AID 2315 | 9.2% of 290,000 active | inhibition, % at 38.7 µM | Vero cells, Shiga toxin protein synthesis inhibition reporter; in the data active = inhibition mostly above about 28%, no sharp cut-off; inactive = mostly below about 43%; also: 0% is about no effect
# * hit, by the source's call; i = inactive; ? = inconclusive; nt = no result given; [ ] = remark or other dose. The list is not random: actives were taken first. Their share in the collection is about 21%. Unless noted, calls follow the shape of the dose curve; as a rule, active = well fitted inhibition curve with a large enough effect; inconclusive = small, poorly fitted or top-dose-only effect, or another doubt; inactive = no such curve, though single readings can be large or run the other way.
SMILES,Pf growth 96h,NS1 function inh,Pf growth 48h,Cycloheximide cs,SARS PLP yeast,Shiga inhibitor
c1ccc(-c2ccc(OCCCn3cncn3)cc2)cc1,?,-102%,71%,41*,-10%,61*
Cn1c(=O)c2sccc2n2c(CCCC(=O)Nc3ccc(F)cc3F)nnc12,-2%,11%,9%,-3,1%,-6
C=C1c2cccc(C(F)(F)F)c2O[C@H](C(=O)OCC)[C@@H]1CCCCCC,nt,nt,nt,12,nt,i
CCn1ccc(C(=O)Nc2ccsc2C(=O)OC)n1,19%,-56%,-1%,19,-9%,9
Cc1ccccc1C(=O)Nc1ccc(S(=O)(=O)N2CC(C)OC(C)C2)cc1 (configuration not stated),0%,-5%,-13%,-2,-4%,-2
CCOC(=O)c1ccc(NS(=O)(=O)c2cn(C)cn2)cc1,-6%,-9%,30%,-3,-1%,-10
c1ccc(COc2ccc(OCCn3cncn3)cc2)cc1,nt,-2%,189%,25*,-6%,54*
O=C1NC(=O)/C(=C\c2ccc(N3CCOCC3)o2)N1,?,nt,7.4µM*,3,1%,27
CCOc1cc(N2CCOCC2)c(OCC)cc1NC(=O)COC(=O)c1cccc2ccccc12,1%,-1%,-19%,12,3%,-12
c1ccc(N2CCN(c3cnc4ccccc4n3)CC2)cc1,259%,-68%,nt,62*,-36%,146*
S=c1sc2c(N3CCOCC3)ncnc2n1-c1ccccc1,15µM*,8%,nt,19,16%,36
COc1ccc(C(=O)OCCN2CCCCC2)cc1,?,nt,21%,48*,3%,51*
CSc1nc(N)c(C(=O)NC2CCCCC2)s1,45%,-5%,31%,38*,0%,75*
CCn1cnc2cc(NCc3ccc(C)cc3)ccc21,10%,-19%,173%,60*,-1%,90*
COc1ccc(C(=O)Nc2nnc(CC(=O)N/N=C/c3ccc(O)cc3O)s2)cc1,?,5%,-3%,17*,1%,43*
Cc1ccc(-c2cc(C(=O)N/N=C/c3ccccc3O)n[nH]2)o1,?,-36%,5.2µM*,34*,22%,60*
Cn1cnc(S(=O)(=O)N2CCN(C(c3ccccc3)c3ccccc3)CC2)c1,-10%,-14%,?,-5,4%,-4
CC(C)n1c(SCC(=O)NCc2ccco2)nnc1C1CC1,?,4%,-18%,-2,1%,18
Cc1cc(C(=O)NN=C2CCCCCC2)c(C)o1,40%,-50%,-3%,25*,-1%,52*
COc1nc(NCCc2ccc(OC)c(OC)c2)nc(Nc2ccccc2)n1,?,-31%,?,54*,-1%,nt
CC(=O)c1ccc(N2C(=NC(=O)CCc3ccccc3)SC3CS(=O)(=O)CC32)cc1 (configuration not stated),?,1%,16%,-11,2%,-10
Cc1cc(C)n(Cc2nc3ccccc3n2C)n1,0%,-3%,0%,-2,1%,11
CC(=O)c1c(C)[nH]c(C(=O)Nc2ccc(C)cc2Br)c1C,126%,-3%,111%,25*,-8%,66*
CCOC(=O)Cc1csc(NC(=O)COC(=O)/C=C/c2ccc(OC)cc2)n1,nt,nt,nt,nt,1%,nt
O=C(C1CCN(Cc2ccc(F)cc2)CC1)N(CCc1ccccc1)Cc1ccccc1,?,-12%,-28%,-4,-10%,-15
CC(=O)CCc1ccc(OCCCCn2cncn2)cc1,47%,-3%,30%,20*,-2%,51*
COC(=O)CSc1nc2ccc(C)cc2cc1C#N,-20%,nt,i,36*,1%,149*
CN(C)CCN(Cc1cccs1)S(=O)(=O)c1csc(C(N)=O)c1,?,13%,20%,-5,-4%,-4

# Source: PubChem BioAssay
